Laboratory results as given in PubChem BioAssay (NCATS).
Results filed as inconclusive are left out. Active and inactive are the calls of the source. Unless noted, the call rests on the fitted dose curve.

What was measured:
[1] = qHTS drug screen for cell cycle checkpoint inhibitors in PARPi-resistant BRCA-mutant ovarian cancer cell lines. (AID 1963452); settings: PEO1/OlaR viability, CellTiter-Glo luminescence, 96 h; for Z-AUC: stronger effect = lower value; further: potency means the concentration at half of the fitted maximal effect
How it was run: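 PEO1, PEO4 and PEO1/OlaR ovarian cancer cells, 600 per well, exposed 96 h at 37C to a dilution series. Viability read by CellTiter-Glo luminescence, normalized to DMSO and empty wells; activity summarized as Z-AUC.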

[2] = qHTS for identification of novel therapeutic agents for treatment of microphthalmiaassociated transcription factor (MiT) renal cell carcinoma (RCC) (AID 1963991); settings: CellTiter-Glo, 48 h; for Potency: active = Z-AUC below -0.8 in all three lines; for z-score: stronger effect = lower value; further: potency means the concentration at half of the fitted maximal effect
How it was run: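 Curves over 11 concentrations were fitted to CellTiter-Glo luminescence, scaled between empty wells (0%) and DMSO (100%) viability. Cells were UOK109, UOK124 and UOK145 TFE3-fusion RCC lines at 500/well, exposed 48 hours at 37 C.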

[3] = qHTS profiling for inhibitors of Plasmodium falciparum proliferation (AID 504749; active means well fitted inhibition curve with a large enough effect;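 further: 0% = DMSO vehicle and full inhibition = artemisinin control; nearly all actives have a fitted effect of over 60% in size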); settings: P. falciparum in erythrocytes, SYBR Green DNA, 72 h, at 28.7 µM (top of the series)
How it was run: (§1)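 P. falciparum-infected erythrocytes (0.3% parasitemia, 2.5% hematocrit) incubated with compound 72 h at 37 C, 5% CO2. Parasite DNA detected by SYBR Green after lysis, overnight at room temperature; normalised to 0.29 uM artemisinin and DMSO.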

3D7 = experiment: as above; settings: P. falciparum in erythrocytes, SYBR Green DNA, 72 h; series mostly up to 28.7 µM
How it was run: as §1

7G8 = experiment: as above; settings: P. falciparum in erythrocytes, SYBR Green DNA, 72 h; series mostly up to 28.7 µM
How it was run: as §1

AA1029 = experiment: as above; settings: P. falciparum in erythrocytes, SYBR Green DNA, 72 h; series mostly up to 28.7 µM
How it was run: as §1

AS120 = experiment: as above; settings: P. falciparum in erythrocytes, SYBR Green DNA, 72 h; series mostly up to 28.7 µM
How it was run: as §1

ATS189 = experiment: as above; settings: P. falciparum in erythrocytes, SYBR Green DNA, 72 h; series mostly up to 28.7 µM
How it was run: as §1

ATS95 = experiment: as above; settings: P. falciparum in erythrocytes, SYBR Green DNA, 72 h; series mostly up to 28.7 µM
How it was run: as §1

C2A = experiment: as above; settings: P. falciparum in erythrocytes, SYBR Green DNA, 72 h; series mostly up to 28.7 µM
How it was run: as §1

CP185 = experiment: as above; settings: P. falciparum in erythrocytes, SYBR Green DNA, 72 h; series mostly up to 28.7 µM
How it was run: as §1

CP191 = experiment: as above; settings: P. falciparum in erythrocytes, SYBR Green DNA, 72 h; series mostly up to 28.7 µM
How it was run: as §1

CP192 = experiment: as above; settings: P. falciparum in erythrocytes, SYBR Green DNA, 72 h; series mostly up to 28.7 µM
How it was run: as §1

CP194 = experiment: as above; settings: P. falciparum in erythrocytes, SYBR Green DNA, 72 h; series mostly up to 28.7 µM
How it was run: as §1

CP201 = experiment: as above; settings: P. falciparum in erythrocytes, SYBR Green DNA, 72 h; series mostly up to 28.7 µM
How it was run: as §1

CP203 = experiment: as above; settings: P. falciparum in erythrocytes, SYBR Green DNA, 72 h; series mostly up to 28.7 µM
How it was run: as §1

CP211 = experiment: as above; settings: P. falciparum in erythrocytes, SYBR Green DNA, 72 h; series mostly up to 28.7 µM
How it was run: as §1

[4] = measured here: PEO1 parental Z-AUC
[5] = TFE3-RCC UOK109 viability, measured here: UOK109 Z-AUC
[6] = TFE3-RCC viability, measured here: UOK124 Z-AUC
[7] = TFE3-RCC viability, measured here: UOK145 Z-AUC

## COc1cc(N2CCC(N3CCN(C)CC3)CC2)ccc1Nc1ncc(Cl)c(Nc2ccccc2S(=O)(=O)C(C)C)n1
[1]
  Z-AUC: -0.172 (inactive)
[1]; [4]
  Z-AUC: -0.594
[1]; measured here: PEO4 Z-AUC
  Z-AUC: -0.618
[2]; TFE3-RCC UOK109 viability
  Potency: 14.8 µM (active)
[2]; [5]
  z-score: -1.55
[2]; [6]
  z-score: -1.62
[2]; [7]
  z-score: -1.41

## COc1cc(N2CCC(N3CCN(C)CC3)CC2)ccc1Nc1ncnc(Nc2ccccc2S(=O)(=O)C(C)C)n1
[1]
  Z-AUC: 0.282 (inactive)
[1]; [4]
  Z-AUC: 0.069
[1]; measured here: PEO4 Z-AUC
  Z-AUC: 0.238

## CN1[C@@H]2CCC[C@@H]1CC(NC(=O)c1nn(C)c3ccccc13)C2 (stereo partly drawn)
[1]
  Z-AUC: -0.105 (inactive)
[1]; [4]
  Z-AUC: -0.292
[1]; measured here: PEO4 Z-AUC
  Z-AUC: 0.149
[2]; [5]
  z-score: 0.506
[2]; [6]
  z-score: 0.637
[2]; [7]
  z-score: 0.0896

## CC(C)=CC[C@@H](O)C1=CC(=O)c2c(O)ccc(O)c2C1=O
[1]
  Z-AUC: -0.228 (inactive)
[1]; [4]
  Z-AUC: -0.402
[1]; measured here: PEO4 Z-AUC
  Z-AUC: -0.229

## CC1CCC(C(=O)N(c2cc(C#CC(C)(C)C)sc2C(=O)O)C2CCC(O)CC2)CC1 (stereo not drawn)
[1]
  Z-AUC: 0.0164 (inactive)
[1]; [4]
  Z-AUC: -0.415
[1]; measured here: PEO4 Z-AUC
  Z-AUC: -0.158
[2]; [5]
  z-score: 1.18
[2]; [6]
  z-score: 1.68
[2]; [7]
  z-score: 0.196

## O=C(O)c1ccccc1C(=O)Nc1ccc(-c2ccccc2)cc1
[1]
  Z-AUC: 1.24 (inactive)
[1]; [4]
  Z-AUC: 0.724
[1]; measured here: PEO4 Z-AUC
  Z-AUC: 0.552
[2]; [5]
  z-score: 0.921
[2]; [6]
  z-score: 0.86
[2]; [7]
  z-score: 0.469

## COc1cccc(-c2cc(=O)c3ccccc3o2)c1N
[1]
  Z-AUC: -0.672 (inactive)
[1]; [4]
  Z-AUC: -0.47
[1]; measured here: PEO4 Z-AUC
  Z-AUC: -0.869

## Cc1ccccc1C(C(=O)NC1CCCCC1)N(C(=O)Cn1ccnc1C)c1cccc(F)c1 (stereo not drawn)
[1]
  Z-AUC: 0.113 (inactive)
[1]; [4]
  Z-AUC: 0.941
[1]; measured here: PEO4 Z-AUC
  Z-AUC: 0.654
[2]; [5]
  z-score: 0.6
[2]; [6]
  z-score: 0.139
[2]; [7]
  z-score: 0.682

## O=C(O)c1cc(O)c2c(c1)C(=O)c1cccc(O)c1C2=O
[1]
  Z-AUC: -0.369 (inactive)
[1]; [4]
  Z-AUC: -0.852
[1]; measured here: PEO4 Z-AUC
  Z-AUC: -0.959
[2]; [5]
  z-score: 1.17
[2]; [6]
  z-score: -0.187
[2]; [7]
  z-score: 1.5

## COc1ncc(-c2ccc3nccc(-c4ccnnc4)c3c2)cc1NS(=O)(=O)c1ccc(F)cc1F
[1]
  Potency: 0.174 µM (active)
[1]; [4]
  Z-AUC: -2.06
[1]; measured here: PEO4 Z-AUC
  Z-AUC: -1.99
[2]; TFE3-RCC UOK109 viability
  Potency: 33.2 µM (active)
[2]; [5]
  z-score: -3.1
[2]; [6]
  z-score: -1.24
[2]; [7]
  z-score: -3.12

## O=c1c(-c2ccc(O)cc2)coc2cc(O)ccc12
[1]
  Z-AUC: 1.12 (inactive)
[1]; [4]
  Z-AUC: 1.51
[1]; measured here: PEO4 Z-AUC
  Z-AUC: 1.78
[2]; [5]
  z-score: 0.875
[2]; [6]
  z-score: 0.542
[2]; [7]
  z-score: 0.636

## O=C(NC1CCOCC1)c1ccc(-c2cc(-c3cn[nH]c3-c3ccccn3)ccn2)cc1
[1]
  Z-AUC: 0.761 (inactive)
[1]; [4]
  Z-AUC: 0.819
[1]; measured here: PEO4 Z-AUC
  Z-AUC: 0.929
[2]; [5]
  z-score: 0.905
[2]; [6]
  z-score: 1.11
[2]; [7]
  z-score: 0.561

## CO[C@H]1C[C@@H]2CC[C@@H](C)[C@@](O)(O2)C(=O)C(=O)N2CCCC[C@@H]2C(=O)O[C@H]([C@@H](C)C[C@@H]2CC[C@H](O)[C@H](OC)C2)CC(=O)[C@H](C)C=C(C)[C@@H](O)[C@@H](OC)C(=O)[C@H](C)C[C@H](C)C=CC=CC=C1C
[1]
  Z-AUC: -0.986 (inactive)
[1]; [4]
  Z-AUC: -0.581
[1]; measured here: PEO4 Z-AUC
  Z-AUC: -0.84
[2]; [5]
  z-score: -0.128
[2]; [6]
  z-score: 1.08
[2]; [7]
  z-score: -0.61

## CC(C)C(C)C=CC(C)C1CCC2C3=CC=C4CC(O)CCC4(C)C3CCC21C (stereo not drawn)
[1]
  Z-AUC: 1.48 (inactive)
[1]; [4]
  Z-AUC: 1.13
[1]; measured here: PEO4 Z-AUC
  Z-AUC: 1.32
[2]; [5]
  z-score: 0.762
[2]; [6]
  z-score: 0.655
[2]; [7]
  z-score: 1.94

## NS(=O)(=O)c1ccc(NC2=CC(=O)c3ccccc3C2=O)cc1
[1]
  Z-AUC: -0.549 (inactive)
[1]; [4]
  Z-AUC: -0.888
[1]; measured here: PEO4 Z-AUC
  Z-AUC: -0.629

## C[C@]12CC[C@@H]3c4ccc(O)cc4C[C@@H](CCCCCCCCCS(=O)CCCC(F)(F)C(F)(F)F)[C@H]3[C@H]1CC[C@H]2O (stereo partly drawn)
[1]
  Z-AUC: -0.724 (inactive)
[1]; [4]
  Z-AUC: -0.171
[1]; measured here: PEO4 Z-AUC
  Z-AUC: -1.07
[2]; [5]
  z-score: 1.23
[2]; [6]
  z-score: 0.607
[2]; [7]
  z-score: 0.767

## COc1ccc(Cc2ccc(NC(N)=O)cc2)cc1-c1cccc(Cl)c1
[1]
  Z-AUC: 0.65 (inactive)
[1]; [4]
  Z-AUC: -0.098
[1]; measured here: PEO4 Z-AUC
  Z-AUC: 0.315
[2]; [5]
  z-score: 0.762
[2]; [6]
  z-score: 0.853
[2]; [7]
  z-score: 0.582

## Nc1ncnc2c1ncn2[C@@H]1O[C@@H](CO)[C@H](O)[C@H]1O
[2]; [5]
  z-score: 0.834
[2]; [6]
  z-score: 0.529
[2]; [7]
  z-score: 0.73

## OC[C@H]1O[C@@H](n2cnc3c2NC=NC[C@@H]3O)C[C@H]1O
[2]; [5]
  z-score: 0.518
[2]; [6]
  z-score: 0.532
[2]; [7]
  z-score: 0.196

## Cc1cnc(C(=O)O)c[n+]1[O-]
[1]
  Z-AUC: -0.768 (inactive)
[1]; [4]
  Z-AUC: -0.301
[1]; measured here: PEO4 Z-AUC
  Z-AUC: -0.6
[2]; [5]
  z-score: 1.58
[2]; [6]
  z-score: 0.716
[2]; [7]
  z-score: 0.578
[3]; parasite line A
  activity, negative = inhibition: -1.49% (inactive)
[3]; parasite line B
  activity, negative = inhibition: -8.14% (inactive)
3D7
  outcome: inactive
7G8
  Potency: inactive
AA1029
  outcome: inactive
AS120
  Potency: inactive
ATS189
  Potency: inactive
ATS95
  outcome: inactive
C2A
  outcome: inactive
CP185
  outcome: inactive
CP191
  Potency: inactive
CP192
  Potency: inactive
CP194
  Potency: inactive
CP201
  outcome: inactive
CP203
  outcome: inactive
CP211
  Potency: inactive

## CC(C)(C)COc1ccc(-n2cc(C(=O)O)cn2)cc1C#N
[2]; [5]
  z-score: 1.01
[2]; [6]
  z-score: 0.953
[2]; [7]
  z-score: 0.498
